These results are taken from PubChem BioAssay (NCI).

This is part of a sample that, as a whole, favours compounds with a hit. Of some 83,000 tested, about 20% had one in any assay.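 Method: cells in 96-well plates; compound added at one concentration; 48 h incubation; percent growth measured; values under 10 scored active.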 A number with no mark means an inactive call. Activity calls are given as the source filed them.

What all share (test): NCI-60 one-dose screen, 48 h (100 = growth as untreated, 0 = no growth, -100 = all killed)
Settings in all cases: 10 µM unless noted

Assay [1] relates to SK-MEL-2 melanoma.
The test system of assay [2] is EKVX NSCLC.
Assay [3] relates to SN12C renal.
Assay [4] relates to UO-31 renal.
The test system of assay [5] is TK-10 renal.
The test system of assay [6] is ACHN renal.
For assay [7], the system named is CAKI-1 renal.
For assay [8], the system named is A498 renal.
In assay [9] the test system is CCRF-CEM leukemia.
Assay [10] relates to MOLT-4 leukemia.
The subject of assay [11] is SR leukemia.
In assay [12] the test system is OVCAR-8 ovarian.
The subject of assay [13] is OVCAR-5 ovarian.
Assay [14] concerns SK-OV-3 ovarian.
Assay [15] deals with IGROV1 ovarian.
For assay [16], the system named is OVCAR-3 ovarian.
Assay [17] deals with HS 578T breast.
Assay [18] deals with NCI/ADR-RES ovarian.
In assay [19] the test system is OVCAR-4 ovarian.
For assay [20], the system named is RPMI-8226 leukemia.

`COc1ccc(/C=C2\COc3ccc(O)cc3C2=O)c(OC)c1`: the growth in assay [1] is 55.9%; in assay [2], 70.5%; in assay [3] it was 52.7%; in assay [4], 74.9%; in assay [5], 91.9%; in assay [6] it was 85.2%. The growth in [7] is 59.3%; in [8], 92.4%; in [9], 4.96% (active); in assay [10] it was 36.8%; in assay [11], 19.5%; in assay [12] it was 63.3%. Also, the growth in assay [13] is 94.3%; in [14] it was 58%; in assay [15] it was 67.3%; in assay [16] it was 27%; in [17], 66%; in [18] it was 33%.

Take `Clc1ccc(/C=C/c2nc(Nc3ccc(Cl)cc3)c3ccccc3n2)cc1`: the growth in assay [1] is 106%; in assay [2], 90.5%; in [3] it was 103%; in assay [4] it was 70%; in [5], 121%; in assay [6], 105%. Besides, the growth in assay [7] was 90.1%; in assay [8], 94.9%; in [9], 102%; in [10], 98.2%; in assay [11], 104%; in assay [12], 102%. Moreover, the growth was 106% in [13]; 112% in assay [19]; 96.6% in assay [14]; 78.2% in [15]; 106% in assay [16]; 103% in assay [17]. The growth in assay [18] was 103%.

`C=C1C(=O)O[C@H]2[C@H]1CC/C(COC(=O)/C=C\C(=O)NCc1ccc(Cn3c(=O)sn(-c4ccc(Cl)cc4)c3=O)cc1)=C\CC[C@@]1(C)O[C@@H]21`: the growth in assay [1] was -64.7% (active); in assay [2], -74.8% (active); in assay [3], -96.1% (active); in [4] it was -100% (active); in assay [5] it was -85.1% (active); in assay [6], -100% (active). For the same compound, the growth in [7] is -69.9% (active); in assay [8] it was -15.8% (active); in assay [9], -22.9% (active); in assay [10], -36.7% (active); in assay [11], -46.3% (active); in assay [12] it was -12% (active). Moreover, the growth in [13] is -86.2% (active); in assay [19], -78.4% (active); in assay [14], 52.4%; in assay [15], -99.5% (active); in assay [16], -97.6% (active); in [17] it was -18.2% (active). The growth in [18] is -6.62% (active).

Turning to `COc1cccc(/C=C2\COc3ccc(O)cc3C2=O)c1OC`, the growth was 96.4% in [1]; 92.8% in [2]; 44.4% in assay [3]; 58.6% in assay [4]; 89.3% in assay [5]; 54.6% in [6]. The growth in assay [7] is 63.4%; in assay [8], 90.7%; in assay [9], 2.69% (active); in assay [10] it was 32.9%; in assay [11], 5.49% (active); in assay [12], 69%. Further, the growth in assay [13] was 89.7%; in assay [19], 92.5%; in assay [14], 92.9%; in assay [15], 67.5%; in assay [16] it was 41.2%; in assay [17], 73%. In assay [18], the growth is 63.2%.

Consider `CCN(CC)CCOc1ccc(/C(=C(\C)c2ccc(OC)c(F)c2)c2ccc(Cl)cc2)cc1`, for which the growth was 95.9% in assay [1]; 96.5% in assay [2]; 83.5% in assay [3]; 75.6% in assay [4]; 82.6% in assay [5]; 89.8% in assay [6]. In addition, the growth in assay [7] is 67.2%; in [8], 102%; in assay [9] it was 60.2%; in assay [10], 70.8%; in assay [11], 29.8%; in assay [13], 72.9%. Also, the growth in assay [19] is 73.1%; in [14] it was 91.1%; in assay [15] it was 72.2%; in assay [16], 89%; in [17], 70%; in assay [18] it was 82.3%.

On to `COc1ccc(OC)c(/C=C2\COc3ccc(O)c(O)c3C2=O)c1`, for which the growth in assay [1] is 76.6%; in assay [2] it was 57.9%; in assay [3], -4.71% (active); in assay [4], -25.8% (active); in assay [5] it was 41.5%; in assay [6], 19.6%. In addition, the growth in assay [7] was 31.2%; in assay [8] it was 107%; in [9] it was -0.701% (active); in assay [10], 4.32% (active); in assay [11], 7.03% (active); in [12], 24.7%. Further, the growth in [13] was 31.9%; in assay [19], 27.4%; in assay [14], 45.2%; in assay [15], 5.82% (active); in assay [16] it was 1.23% (active); in assay [17], 22%. For the same compound, the growth in assay [18] is 14.1%.

For the compound `O=C1C(Cl)C(c2ccccc2Cl)N1n1cnnc1` (stereo not given), the growth in assay [1] is 102%; in assay [2], 99.8%; in assay [3], 100%; in assay [4], 83.3%; in assay [5], 102%; in assay [6] it was 96.8%. Moreover, the growth in assay [7] was 85.6%; in [8] it was 93.9%; in [9], 98.6%; in assay [10] it was 101%; in assay [20] it was 102%; in [12], 96.2%. Further, the growth was 91.4% in [13]; 97.5% in assay [19]; 77.3% in assay [14]; 91.5% in assay [15]; 102% in assay [16]; 87.6% in assay [17]. Further, in [18], the growth is 106%.

As to `CCCCS(=O)(=O)Oc1ccc(-c2nc(C)c(C(=O)OCC)s2)cc1C=O`, the growth in assay [1] was 97.2%; in assay [2], 92.1%; in [3], 57.1%; in assay [4], 57.7%; in assay [5] it was 68.8%; in assay [6], 62.7%. Besides, the growth was 63.7% in assay [7]; 77.5% in assay [8]; 15.3% in [9]; 32.1% in [10]; -14.3% (active) in assay [11]; 45.4% in assay [12]. Besides, the growth in assay [13] is 94.5%; in [19] it was 75.2%; in assay [14] it was 109%; in [15] it was 42.6%; in assay [16] it was 65%; in [17] it was 63.6%. Further, in [18], the growth was 69%.
